# Experimental data published in PubChem BioAssay (NCATS).
# Results filed as inconclusive are left out. A number with no mark means an inactive call. Calls come from the whole dose curve; as a rule, active = well fitted activation curve with a large enough effect; inconclusive = small, poorly fitted or top-dose-only effect; inactive = no such curve, though single readings can be large or run the other way.
# Assay: qHTS for Activators of Parkin Expression: LOPAC Validation Assay (FLuc Reporter) (AID 720573)
# Settings: Cell line, PRKN promoter firefly luciferase reporter; series mostly up to 46.1 µM; activation: at the top concentration
# Summary of the method: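 Cells seeded, 24 h; compounds pinned, 7-pt dose response; 24 h at 37 C/5% CO2; volume reduced; FLuc reagent 10 min RT; luminescence read. Normalization: DMSO = 0, positive control = 100%.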
row,Structure (SMILES),activation [%]
1,CNCC[C@H](Oc1ccc(C(F)(F)F)cc1)c1ccccc1,-13.4
2,NC(=O)C(=O)O,-7.63
3,NC(N)=NC(=O)c1nc(Cl)c(N2CCCCCC2)nc1N,12.2
4,CN(C)c1nc2c(Br)c(Br)c(Br)c(Br)c2[nH]1,-40.6
5,O=C(/C=C/c1ccc(O)cc1)c1ccc(O)cc1O,-13.5
6,CCCn1c(=O)c2[nH]c(-c3ccc(OCC(=O)NCCN)cc3)nc2n(CCC)c1=O,-2.61
7,NCCCCCCCCCCN,-1.14
8,CC(C)CC(NP(=O)(O)O[C@@H]1O[C@@H](C)[C@H](O)[C@@H](O)[C@H]1O)C(=O)NC(Cc1c[nH]c2ccccc12)C(=O)O (some centres undefined),3.34
9,CN=c1nc(-c2ccccc2)n(-c2ccccc2)s1,-23.6
10,COc1ccccc1CNCCCCCCNCCCCCCCCNCCCCCCNCc1ccccc1OC,-13
11,N#C/C(=C\c1ccc(O)c(O)c1)C(=O)c1ccc(O)c(O)c1,1.26
12,CNC(=O)[C@H]1O[C@@H](n2cnc3c(NCc4cccc(I)c4)ncnc32)[C@H](O)[C@@H]1O,-5.81
13,COC1=C(OC)C(=O)c2ccccc2C1=O,-45.1
14,Cc1ccc(C(=O)O[C@H](C(=O)O)[C@@H](OC(=O)c2ccc(C)cc2)C(=O)O)cc1 (tested in a mixture with another compound),-1.49
15,O=C(O)CC1CC(c2ccccc2)=NO1 (centres undefined),2.44
16,C=CC(C)=C[C@@]1(C)SC(=O)C(C)=C1O,5.48
17,COC(=O)c1c(C)[nH]c(C)c1C(=O)c1ccccc1Cc1ccccc1,-13.2
18,O=C(O)CNC(=O)C(CS)Cc1ccccc1 (centres undefined),-2.55
19,N#C/C(=C\c1ccc(-c2cc(Cl)ccc2Cl)o1)C(=O)Nc1cccc2ncccc12,-40.9
